# In PubChem BioAssay AID686978 (National Center for Advancing Translational Sciences (NCATS), 2013):
# In all, about 420,000 compounds went through this assay and about 64,000 (15%) were called active. About 27% were inconclusive and are not listed. Calls follow the shape of the dose curve; as a rule, active = well fitted inhibition curve with a large enough effect; inconclusive = small, poorly fitted or top-dose-only effect; inactive = flat fitted curve, though single readings scatter. These entries were drawn from the full list. Where a call stands in place of a potency, no number is given.
# Experiment: qHTS for Inhibitors of human tyrosyl-DNA phosphodiesterase 1 (TDP1): qHTS in cells in absence of CPT; also: nearly all actives have a fitted effect of over 55% in size
# Conditions: DT40 Tdp1-/- hTDP1 cells, no CPT, ATP luminescence, 48 h; activity change, negative = growth inhibition: at 46.2 µM (top of the series)
# Outline: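 Seeded 400 DT40-hTDP1 cells/well (vehicle DMSO, no 20 nM CPT); pinned compounds; ≥48 hr at 37 °C; CellTiter-Glo luminescence as viability measure.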
# Potency is read from the fitted curve at half-maximal effect.
row,SMILES,Potency
1,COc1ccccc1CNc1nccn(-c2ccc(F)cc2)c1=O,inactive
2,Cc1cc(C)c(NC(=S)N2CCCC2C(=O)O)c(C)c1 (stereo unspecified),inactive
3,O=C(N/N=C/c1c[nH]c2ccccc12)c1ccccc1O,inactive
4,Cc1ccc(C(=O)N2CCc3cc(CNC(=O)c4ccc(Br)cc4)ccc32)cc1,14.6 µM (active)
5,COc1ccc(Cl)cc1NC(=O)COC(=O)C(CC(C)C)N1C(=O)C2CC=CCC2C1=O (stereo unspecified),18.4 µM (active)
6,Cn1c(=O)n(C)c2cc(/C=N/NC(=O)c3cccc(Br)c3)ccc21,inactive
7,CCOC(=O)N1CCN(C(=O)CSc2nnc(-c3c[nH]c4ccccc34)n2CCOC)CC1,20.6 µM (active)
8,O=C(O)CSCc1ccc(C(=O)O)o1,inactive
9,CCOC(=O)c1[nH]c2ccccc2c1N=C(C)N(CC)CC,inactive
10,COCCCNC(=O)[C@H]1N2C(=O)c3ccccc3C2SC1(C)C (stereo partly specified),inactive
11,O=C(Nc1ccncc1)c1cc(-c2ccccn2)nc2ccc(Br)cc12,inactive
12,COc1ccc(-c2cn3c(n2)sc2cc(C(=O)Nc4ccccc4F)ccc23)cc1,3.66 µM (active)
13,CC(C)C(=O)Nc1ccc2oc(=O)ccc2c1,inactive
14,O=C(COC(=O)/C=C/c1nc2ccccc2s1)Nc1ccccc1Oc1ccccc1,inactive
15,CC(C)CC(=O)N1CCN(Cc2ccccc2Br)CC1,inactive
16,CC(=O)OCc1cc2cc(C)ccc2[nH]c1=O,inactive
17,Cc1ccc(N2C(=O)C(Cc3ccccc3)NC2=S)cc1 (stereo unspecified),inactive
18,CN(CCc1ccccn1)C1CCCN(S(=O)(=O)c2ccccc2Cl)C1 (stereo unspecified),inactive
19,COc1ccc(OC)c2[nH]c(=O)c(CCNC(=O)C(=O)c3c[nH]c4ccccc34)cc12,7.31 µM (active)
20,Cc1ccc(-n2nc(N)c3c(=O)oc(N(C)C)nc32)cc1,inactive
21,CN(C)S(=O)(=O)c1cccc(C(=O)OCC(=O)N2CCCC2=O)c1,inactive
22,COc1cc(C)ccc1OCC(=O)OCC(=O)c1ccc[nH]1,inactive
23,CCOc1ccc(NC(=O)CSc2ncnc3c2sc2ccccc23)cc1,inactive
24,COc1ccc(Nc2cc(C)nc(-n3nc(C)cc3C)n2)cc1,0.184 µM (active)
25,O=C(CSc1nnc(-c2ccoc2)o1)N1CCOCC1,inactive
26,Cc1csc(NC(=O)CSc2nnc(-c3cccnc3)o2)n1,inactive

row,SMILES,Potency
1,O=C(NCc1ccccn1)c1cc(-c2ccccc2Cl)on1,inactive
2,Oc1ccccc1C=NC1CCCCC1N=Cc1ccccc1O (stereo unspecified),inactive
3,Cc1nn(C)c(C)c1C(C)NC(=O)c1ccc(OC2CCN(Cc3ccccn3)CC2)cc1 (stereo unspecified),inactive
4,O=C(Nc1ccccc1)N(Cc1cccnc1)Cc1ccco1,inactive
5,CC1(C)C(=O)Nc2ccccc2N1C(=O)COC(=O)Cn1cnc2ccccc2c1=O,inactive
6,Cc1cn([C@H]2C[C@H](O)[C@@H](CNC(=O)[C@H](N)Cc3cccnc3)O2)c(=O)[nH]c1=O,inactive
7,O=S(=O)(Oc1ccccc1C(=S)N1CCOCC1)c1ccc(Cl)cc1,inactive
8,CCN(CC)c1ccc2cc(C(=O)O)c(=O)oc2c1,inactive
9,CCOc1ccc(S(=O)(=O)N2CCC(C(=O)NCc3ccccn3)CC2)cc1Cl,inactive
10,Cc1ccc(SCC(=O)Nc2ccc3c(c2)OCCO3)cc1,inactive
11,CCCn1nc(Oc2nc(NC(C)C)nc(N(C)C)n2)ccc1=O,inactive
12,N#Cc1c(NC(=O)C2CCCO2)sc2c1CCCCC2 (stereo unspecified),inactive
13,CC[C@@H](C)[C@@H](C(=O)N1CCN(C(=O)OC(C)(C)C)CC1)n1cc(CCC(=O)O)nn1,inactive
14,Cc1nc2ccn(Cc3cccs3)c(=O)c2cc1C(=O)NCc1ccc(Cl)cc1,16.4 µM (active)
15,CCN(CC)CCCC(C)Nc1ccnc2cc(Cl)ccc12 (stereo unspecified),0.794 µM (active)
16,COc1cccc(-c2nc3cc(C)ccc3o2)c1,inactive
17,Cc1cc(C)n(-c2nnc(N3CCN(c4ccccc4)CC3)nn2)n1,inactive
18,CCOC(=O)N1CCN(C(=O)c2nn(-c3ccc(C)cc3)c(=O)c3c2c2ccccc2n3C)CC1,18.4 µM (active)
19,CC(=O)OCC(COC(C)=O)OC(C)=O,inactive
20,Cc1cccc(NC(=O)c2ccc(S(=O)(=O)N(C)c3ccccc3)cc2)n1,20.6 µM (active)
21,CN(C)S(=O)(=O)c1cc(NC(=O)CN2C(=O)NC3(CCCc4ccccc43)C2=O)ccc1Cl (stereo unspecified),14.6 µM (active)
22,CN(Cc1ccccc1)S(=O)(=O)c1ccc(F)c(C(=O)Nc2cccc(Cl)c2Cl)c1,inactive
23,O=C(CCl)Nc1cccc(CP(=O)(c2ccccc2)c2ccccc2)c1,2.59 µM (active)
24,C/C(N)=C(/C#N)C(=O)COC(=O)C1=NN(c2ccccc2)C(=O)CC1,inactive
25,COc1ccccc1N1CCN(Cc2nnnn2CCc2ccccc2)CC1,inactive
